The campaign covered roughly 360,000 compounds. About 16,000 (4.4%) were called active. Not shown: some 9% with an inconclusive outcome. Calls come from the whole dose curve; as a rule, active = well fitted inhibition curve with a large enough effect; inconclusive = small, poorly fitted or top-dose-only effect; inactive = no such curve, though single readings can be large or run the other way. Many of the other results were omitted from the sample, so actives are more common in it than they were.
Molecular target: Bromodomain adjacent to zinc finger domain protein 2B (Homo sapiens) (UniProt Q9UIF8)
Sequence (Q9UIF8 whole entry, looked up, the tested form may be a part): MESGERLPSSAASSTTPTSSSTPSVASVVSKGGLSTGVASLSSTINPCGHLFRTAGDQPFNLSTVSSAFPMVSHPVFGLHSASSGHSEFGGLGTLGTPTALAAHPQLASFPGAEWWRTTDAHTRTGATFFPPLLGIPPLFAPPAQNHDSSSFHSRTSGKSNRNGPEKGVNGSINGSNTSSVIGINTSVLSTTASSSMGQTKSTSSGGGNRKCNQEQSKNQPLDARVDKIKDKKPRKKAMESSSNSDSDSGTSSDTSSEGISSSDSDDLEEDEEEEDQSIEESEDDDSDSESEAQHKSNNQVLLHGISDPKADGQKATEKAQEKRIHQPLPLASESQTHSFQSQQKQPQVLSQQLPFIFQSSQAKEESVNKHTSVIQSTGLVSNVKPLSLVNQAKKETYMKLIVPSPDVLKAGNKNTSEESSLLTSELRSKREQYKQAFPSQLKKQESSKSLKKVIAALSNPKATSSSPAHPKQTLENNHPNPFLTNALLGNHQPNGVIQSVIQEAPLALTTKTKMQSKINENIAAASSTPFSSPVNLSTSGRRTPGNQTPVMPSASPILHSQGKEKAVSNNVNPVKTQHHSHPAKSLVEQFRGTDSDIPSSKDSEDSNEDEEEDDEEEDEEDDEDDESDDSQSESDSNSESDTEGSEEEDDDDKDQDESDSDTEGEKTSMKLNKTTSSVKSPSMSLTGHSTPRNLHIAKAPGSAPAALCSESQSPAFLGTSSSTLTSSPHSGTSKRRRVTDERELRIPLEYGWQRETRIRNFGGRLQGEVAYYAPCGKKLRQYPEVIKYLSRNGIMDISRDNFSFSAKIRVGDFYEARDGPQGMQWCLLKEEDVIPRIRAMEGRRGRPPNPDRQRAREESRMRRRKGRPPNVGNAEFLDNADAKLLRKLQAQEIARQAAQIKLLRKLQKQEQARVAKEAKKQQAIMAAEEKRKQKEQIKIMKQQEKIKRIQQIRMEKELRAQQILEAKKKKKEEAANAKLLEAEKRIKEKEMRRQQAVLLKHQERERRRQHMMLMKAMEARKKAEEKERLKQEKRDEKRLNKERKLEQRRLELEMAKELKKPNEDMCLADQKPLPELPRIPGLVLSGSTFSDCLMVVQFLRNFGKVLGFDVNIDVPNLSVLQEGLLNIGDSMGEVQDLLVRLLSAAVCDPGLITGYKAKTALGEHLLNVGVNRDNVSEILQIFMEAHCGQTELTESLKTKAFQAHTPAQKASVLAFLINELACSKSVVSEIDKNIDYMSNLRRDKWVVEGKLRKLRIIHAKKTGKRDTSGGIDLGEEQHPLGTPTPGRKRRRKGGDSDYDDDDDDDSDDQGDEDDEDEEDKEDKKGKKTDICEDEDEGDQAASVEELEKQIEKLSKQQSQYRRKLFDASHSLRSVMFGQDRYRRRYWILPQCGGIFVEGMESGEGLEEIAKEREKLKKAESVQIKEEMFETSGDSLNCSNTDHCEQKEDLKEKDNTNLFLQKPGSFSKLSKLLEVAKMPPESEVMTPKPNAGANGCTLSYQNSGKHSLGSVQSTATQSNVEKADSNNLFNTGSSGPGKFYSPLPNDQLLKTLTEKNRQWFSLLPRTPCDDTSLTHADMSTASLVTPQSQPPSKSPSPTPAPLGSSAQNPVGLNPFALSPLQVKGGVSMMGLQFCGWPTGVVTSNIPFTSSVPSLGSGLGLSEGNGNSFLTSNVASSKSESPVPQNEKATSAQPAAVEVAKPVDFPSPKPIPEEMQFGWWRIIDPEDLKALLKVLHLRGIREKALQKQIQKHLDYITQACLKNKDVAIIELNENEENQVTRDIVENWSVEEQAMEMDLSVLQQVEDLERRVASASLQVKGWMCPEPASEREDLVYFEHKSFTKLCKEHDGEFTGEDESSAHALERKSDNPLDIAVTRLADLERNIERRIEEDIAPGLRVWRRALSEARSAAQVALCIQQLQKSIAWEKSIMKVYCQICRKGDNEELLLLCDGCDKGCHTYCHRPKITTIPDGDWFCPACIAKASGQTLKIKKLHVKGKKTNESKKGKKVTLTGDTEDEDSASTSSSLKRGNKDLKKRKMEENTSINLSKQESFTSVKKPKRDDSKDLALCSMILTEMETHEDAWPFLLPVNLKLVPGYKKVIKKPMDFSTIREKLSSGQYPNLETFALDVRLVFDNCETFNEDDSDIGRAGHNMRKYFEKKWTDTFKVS
Assay: qHTS Assay for Inhibitors of BAZ2B; note: nearly all actives have a fitted effect of over 60% in size
Details: AlphaScreen BAZ2B-H3K14Ac peptide displacement; series mostly up to 114 µM; activity change, negative = inhibition: at the top concentration
Procedure, shortened: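 In this displacement format the biotinylated H3(5-23) peptide acetylated at Lys14 serves as ligand at 50 nM, with BAZ2B at 50 nM in PBS pH 7.4 containing 0.01% Tween-20. Donor and acceptor beads are 10 ug/mL final.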
% is set by controls: 0 for no effect and ±100 for the full control effect; potency is the fitted concentration of half-maximal effect.

SMILES | activity change, negative = inhibition | Potency
CCc1cnc2c(c1SCC(=O)c1ccccc1)c(=O)n(C)c(=O)n2C | -11.3% (inactive) | 
CCOC(=O)c1scc(-c2ccccc2)c1S(=O)(=O)Nc1ccccc1F | 7.14% (inactive) | 
COc1ccc(CNc2nc(-c3ccccc3)nn2C(=O)c2ccccc2OC)cc1 | -2.25% (inactive) | 
CCC(=O)N1CCc2cc(Br)cc(S(=O)(=O)CCC(=O)NCCc3ccc(OC)c(OC)c3)c21 | 27% (inactive) | 
Cc1cccc(Cc2c(C)nc3nc(SCc4ccccc4Cl)nn3c2C)c1 | 10.9% (inactive) | 
CC(=O)c1cc(-c2ccccc2)n(CCC(=O)NC2CCCCCC2)c1C |  | 50.1 µM (active)
O=C(NCCSc1ccccc1)c1ccco1 | 46.4% (inactive) | 
COc1cc(CN(CC2CCCO2)C(=O)c2ccccc2F)cc(OC)c1OC (stereo unspecified) | -0.58% (inactive) | 
Oc1c(C(c2ccccn2)N2CCOCC2)ccc2cccnc12 (stereo unspecified) |  | 3.16 µM (active)
Nc1scc[n+]1Cc1cccc2cccnc12 | -24.8% (inactive) | 
CCc1ccc(C2C(C(=O)Nc3ccccc3)=C(C)Nc3c(C(=O)Nc4ccc(C)cc4)cnn32)cc1 (stereo unspecified) | 8.98% [at 57.1 µM] (inactive) | 
Cc1ccc(OCC(=O)Nc2ccc(N3CCN(C(=O)c4ccco4)CC3)cc2)c(C)c1 |  | 31.6 µM (active)
Cc1ccc(-n2cnc3cc(C(=O)NCCC4=CCCCC4)ccc32)cc1Cl | -4.95% (inactive) | 
Cc1cccc(CC(=O)Nc2cccc(-c3cn4cccnc4n3)c2)c1 | 3.65% (inactive) | 
COC(=O)c1ccccc1NC(=O)c1cc(-c2ccccc2O)no1 | -17.4% (inactive) | 
CC(=O)Nc1cccc(NC(=O)CSc2nccn2Cc2ccc(F)cc2)c1 | -24.5% (inactive) | 
COc1cccc(N2CCN(S(=O)(=O)c3ccc4c(c3)CCCN4C(C)=O)CC2)c1 | -16.9% (inactive) | 
CCc1ccc(NC(=O)CN2C(=O)CCSc3ccc(S(=O)(=O)N4CCCC4)cc32)cc1 | -4.59% (inactive) | 
O=C(COC(=O)c1ccccc1SCC(=O)N1CCCC1)Nc1ccccc1OC(F)F | 3.45% (inactive) | 
Cc1cc(F)ccc1NC(=S)NCCc1ccccc1 | -10.7% (inactive) | 
C/C=C\C=C\C(=O)N1CC2(CC(c3cccc(NC(=O)/C(C)=C\C)c3)=NO2)C[C@H]1C(N)=O (stereo partly specified) | -9.61% (inactive) | 

SMILES | activity change, negative = inhibition | Potency
COC(=O)c1cc(C(=O)NC(C)C2CC3CCC2C3)cc([N+](=O)[O-])c1 (stereo unspecified) | -28.5% (inactive) | 
Cc1ccccc1CS(=O)(=O)CC1Nc2ccc(C(=O)NCc3ccc(Cl)cc3)cc2NC1=O (stereo unspecified) | 5.28% [at 57.1 µM] (inactive) | 
O=C(Nc1n[nH]c(C(F)(F)F)n1)c1cccs1 | -9.64% (inactive) | 
Cc1nn(-c2ccccc2)c(-n2cccc2)c1C(=O)O |  | inactive
COc1cc(OC)c(C(=O)Nc2ccc(N(C)C)cc2)cc1OC |  | 50.1 µM (active)
O=C(Nc1cc(C(F)(F)F)ccc1Cl)c1ccc2c(c1)CCN2S(=O)(=O)c1ccccc1 | -1.09% (inactive) | 
Cc1ccc(-c2nn(CCC(=O)Nc3ccc(Cl)c(Cl)c3)c(=O)c3ccccc23)cc1 | -11.8% (inactive) | 
Cc1cc(NC(=O)CSc2nc3cc(Cl)ccc3c(=O)n2Cc2ccco2)no1 | -20.2% (inactive) | 
Cc1ccc(CCNC(=O)c2ccc(CNS(=O)(=O)c3ccc(C)cc3)cc2)cc1 | 0.772% (inactive) | 
CCOc1ccc(NC(=O)C2CCN(S(=O)(=O)c3cc(-c4noc(C)n4)ccc3C)CC2)cc1 | 4.51% (inactive) | 
O=C(CC1C(=O)N(c2ccccc2)C(=O)N1CCc1cccs1)Nc1ccc(F)cc1 (stereo unspecified) | -2.54% (inactive) | 
Cc1ccnc(SCC(N)=O)n1 | -21.5% (inactive) | 
COc1cccc(NC(=O)C2CCN(c3cc(C)nc4c(-c5ccc(Cl)cc5)c(C)nn34)CC2)c1 | -5.79% (inactive) | 
OCCN1CCN(C(=S)c2ccc(-c3ccccc3)cc2)CC1 | -7.79% (inactive) | 
COC(=O)c1cccc(Cn2nnc3sc4c(c3c2=O)CCC(C(C)(C)C)C4)c1 (stereo unspecified) | -0.516% (inactive) | 
COc1cccc(C(=O)Nc2ccc(N3CCN(C(=O)c4ccco4)CC3)cc2)c1 | -12.1% (inactive) | 
CCOc1cc(/C=C(\C#N)c2nc(-c3cccs3)c(NC(C)=O)s2)ccc1O | -3.53% (inactive) | 
COc1cc2c(cc1OC)C(c1ccccc1Br)NC(=O)C2 (stereo unspecified) | -6.18% (inactive) | 
CCOC(=O)c1c(C)[nH]c(C)c1S(=O)(=O)NCC(=O)NCc1cccc(C)c1 | -11.8% (inactive) | 
CCCCc1nn2c(=O)cc(COC(=O)c3ccccc3NC(=O)C(C)(C)C)nc2s1 | 1.02% (inactive) | 
COc1ccc(-c2nc3scc(CCNS(=O)(=O)c4cc(F)ccc4OC)n3n2)cc1OC | -14.6% (inactive) | 

SMILES | activity change, negative = inhibition | Potency
Cc1ccccc1-n1c(SCC(=O)Nc2cccc3ccccc23)nc(O)cc1=O | -38.7% (inactive) | 
CCN1CCN(c2cc(C)c3cc(NC(=O)c4cc(Cl)ccc4OC)ccc3n2)CC1 | -34% (inactive) | 
N#Cc1nc(COc2ccc(-c3ccccc3)cc2)oc1NCc1cccnc1 |  | 11.2 µM (active)
NC(=O)CSc1c[nH]c2ccccc12 | 7.21% (inactive) | 
CCOc1c(Br)cc(/C=C2\C(=O)N(CCC#N)N=C2C)cc1OC | -0.0526% (inactive) | 
COc1ccc(-c2nc(CN3CCC(C(=O)NCc4ccccc4)CC3)c(C)o2)cc1OC | -9.57% (inactive) | 
CCc1cccc(NC(=O)c2cnc(N3CCOCC3)c3ccccc23)c1 | -0.0325% (inactive) | 
CCc1ccc(S(=O)(=O)Nc2cc3c(C(=O)OCc4ccccc4)c(C)oc3c3ccccc23)cc1 | -21% (inactive) | 
COC(=O)c1cnn(-c2ccc(C(=O)Nc3ccc(OC(F)(F)F)cc3)cc2)c1N | 2.8% (inactive) | 
Cc1ccccc1C(=O)NC(=S)Nc1ccc(N2CCN(C(=O)c3ccccc3)CC2)cc1 | 0.365% (inactive) | 
COCCCn1c(Cc2csc(Nc3cccc(Cl)c3)n2)nnc1SCC(=O)OC1CCCCC1 |  | 39.8 µM (active)
COc1ccc(N2CCN(c3ccc([N+](=O)[O-])nc3)CC2)cc1 | 11.5% (inactive) | 
Oc1ccc2ccccc2c1N=Nc1nccs1 |  | 2 µM (active)
Oc1ccc(/C=N/N(Cc2ccccc2)c2ccccc2)cc1 |  | 39.8 µM (active)
COc1ccc(N2CCN(C(=O)/C(C#N)=C/c3ccccc3)CC2)cc1 |  | 50.1 µM (active)
COc1ccc(OCc2ccc(-c3nc4ccccc4c(=O)n3N)o2)cc1 | -21.5% (inactive) | 
COc1ccc(/C=C2/SC(=O)N(CCCCCC(=O)Nc3ccccc3C(=O)O)C2=S)cc1 |  | 56.2 µM (active)
O=C(CSCc1cnn(-c2ccccc2)c1-n1cccc1)NCc1ccccc1Br | -3.98% (inactive) | 
O=C(CCCN1C(=O)/C(=C\c2ccco2)SC1=S)Nc1cccc2ccccc12 |  | 44.7 µM (active)

Source: PubChem BioAssay AID504333 (National Center for Advancing Translational Sciences (NCATS), 2011)
